Data on 11 molecules can be found in PubChem BioAssay (Tox21).

A number with no mark means an inactive call. Inconclusive results are not listed. Activity calls are given as the source filed them. Unless noted, calls come from the whole dose curve.

A short description of assay [1]: Nuclear factor erythroid 2-related factor 2/antioxidant responsive element (Nrf2/ARE) small molecule agonists: qHTS cell viability counter screen in human keratinocytes (AID 1919968; active = well fitted curve in the direction sought with a large enough effect in the repeat runs; an effect the other way counts as inactive or inconclusive; note: nearly all actives have a fitted effect of over 55% in size; note: potency is the fitted concentration of half-maximal effect). The gist of the method:
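Cytotoxicity was multiplexed with the Nrf2/ARE luciferase assay in the same wells. Stably transfected HaCaT keratinocytes were treated with test compounds for 23 h at 37 C. Cell viability was then measured by CellTiter-Fluor fluorescence.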
On the technique in general: qHTS replaces the single test concentration by a dilution series.

For assay [2], the target named is KiSS-1 receptor (Homo sapiens) (UniProt Q969F8). The assay is described as follows: Human kisspeptin (KISS1R) small molecule agonists, calcium flux assay in KISS1R-HEK293 cells (AID 1920064; active = well fitted curve in the direction sought with a large enough effect in the repeat runs; an effect the other way counts as inactive or inconclusive). The gist of the method:
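Agonist activity is monitored as intracellular calcium rise in engineered HEK293 cells carrying human KISS1R. Cells are dye-loaded for 1 h at 37 C before compound addition, and fluorescence is recorded for 3 min.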

A short description of assay [3]: G protein-coupled receptor (GPCR) small molecule agonists, calcium flux assay: HEK293 wild type cell line counter screen (AID 1920065). The gist of the method:
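Seed cells, incubate 18 h (37 C, 5% CO2); add calcium dye, 1 h at 37 C; pin-transfer compounds, ATP control or DMSO; read fluorescence 480/540 nm each second for 3 min.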
A general note: Calcium flux is commonly read through the fluorescence of an indicator in the cells.

Assay [4] can be described thus: p53 small molecule agonists, cell-based qHTS assay with rat liver microsomes (AID 1963578). The gist of the method: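 Cells carrying a p53 response element–beta-lactamase reporter were plated and rested 5 h, then dosed with compound in DMSO plus rat liver microsomes and NADPH, each at 0.5 mg/mL final. After 16 h at 37 C, LiveBLAzer substrate was added for 2 h.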
The nature of assay [5]: p53 small molecule agonists, cell-based qHTS assay with human liver microsomes: qHTS cell viability counter screen (AID 1963579). Note: nearly all actives have a fitted effect of over 45% in size. The gist of the method: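 Cytotoxicity counter screen: p53RE-bla, 4,000 cells/well; 5 h settle, 37 C/5% CO2; cpd + HLM 0.5 mg/mL + NADPH 0.5 mg/mL (final); 16 h, 37 C; CellTiter-Glo, 30 min RT, luminescence.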
Assay [6] can be described thus: p53 small molecule agonists, cell-based qHTS assay with rat liver microsomes: qHTS cell viability counter screen (AID 1963580). Note: nearly all actives have a fitted effect of over 45% in size. The gist of the method:
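Cytotoxicity counter screen: intracellular ATP measured by CellTiter-Glo luminescence in the same wells as the beta-lactamase reporter read, on HCT-116 p53RE-bla cells exposed 16 h at 37 C to compounds with rat liver microsomes and NADPH, each 0.5 mg/mL final.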

Assay [7] in a line: p53 small molecule agonists, cell-based qHTS assay: qHTS cell viability counter screen (AID 1963581). Note: nearly all actives have a fitted effect of over 45% in size. The gist of the method:
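Viability was counter-screened in parallel with the p53 agonist reporter by measuring intracellular ATP luminescence in the same HCT-116 p53RE-bla wells after 16 h compound treatment at 37 C.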

The target of assay [8] is 5-hydroxytryptamine receptor 2A (Homo sapiens) (UniProt P28223). The assay is described as follows: 5-hydroxytryptamine receptor 2A (HTR2A) small molecule antagonists, cell-based qHTS assay (AID 1963586). Note: nearly all actives have a fitted effect of over 45% in size. Note: potency is the fitted concentration of half-maximal effect. The procedure, abridged:
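CHO cells stably expressing human HTR2A were plated for 18 h at 37 C, then loaded with calcium dye for 1 h. Compounds were preincubated 5 min at room temperature before DOI (4 nM solution) was added. Kinetic fluorescence was read for 3 min.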

Assay [9] deals with Muscarinic acetylcholine receptor M1 (Homo sapiens) (UniProt P11229). The assay is described as follows: Cholinergic receptor muscarinic 1 (CHRM1) small molecule agonists, cell-based qHTS assay (AID 1963589). Note: nearly all actives have a fitted effect of over 35% in size. The procedure, abridged: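 Cells were plated and incubated 18 h at 37 C/5% CO2, loaded with calcium dye for 1 h at 37 C, then treated with compounds in DMSO. Fluorescence was recorded kinetically at 1 sec intervals.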

Assay [10] can be described thus: cAMP Responsive Elements (CRE) small molecule agonists, cell-based qHTS assay (AID 1963590). The gist of the method:
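Cells carrying a CRE-driven beta-lactamase reporter (HEK 293T) are seeded, incubated overnight (18 h), and treated with test compounds for 3 h at 37 C; reporter activity is then detected with a FRET substrate after 2 h at room temperature.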

Assay [11] in a line: cAMP Responsive Elements (CRE) small molecule antagonists, cell-based qHTS assay (AID 1963591; active = well fitted inhibition curve with a large enough effect in the signal ratio in the repeat runs, not every such curve was filed as active; the % refers to the signal ratio). The gist of the method: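 Cells (CRE-bla HEK 293T, DMEM with 10% dialyzed FBS and 25 mM HEPES) are seeded and incubated 18 h. Compounds are added with NKH477 agonist at 0.25 uM final for 3 h, then FRET substrate for 2 h.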
Assay [12] has as its target D(2) dopamine receptor (Homo sapiens) (UniProt P14416). The assay is described as follows: Dopamine D2 receptor (DRD2) small molecule agonists, cell-based qHTS assay (AID 1963594). Note: nearly all actives have a fitted effect of over 35% in size. The gist of the method:
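HEK293 cells stably expressing human DRD2, pre-treated with PDE inhibitor Ro20-1724 (0.1 mM final) and compound 10 min at room temperature, then stimulated with NKH477 (200nM […]) for 30 min. cAMP read by HTRF (665/620 nm).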

Assay [13] shares this target. Description: Dopamine D2 receptor (DRD2) small molecule antagonists, cell-based qHTS assay (AID 1963595; active = well fitted inhibition curve with a large enough effect in the signal ratio in the repeat runs, with a control signal flat; the % refers to the signal ratio). The gist of the method:
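DRD2-HEK293; 0.1 mM Ro20-1724; cpd 10 min RT; NKH477 200 nM + quinpirole 12 nM, 30 min RT; HTRF cAMP (cAMP-d2/anti-cAMP cryptate), 665/620 nm ratio after 1 h.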

Assay [14] addresses 5-hydroxytryptamine receptor 2A (Homo sapiens) (UniProt P28223). Description: 5-hydroxytryptamine receptor 2A (HTR2A) small molecule agonists, cell-based qHTS assay (AID 1963587). Note: nearly all actives have a fitted effect of over 30% in size. Note: potency is the fitted concentration of half-maximal effect. The gist of the method: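 CHO cells stably expressing human HTR2A, plated 18 h, loaded with calcium dye 1 h at 37 C. Agonist mode: compounds added and intracellular calcium fluorescence recorded kinetically for 2 min at 1 sec intervals.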

Assay [15] has as its target Muscarinic acetylcholine receptor M1 (Homo sapiens) (UniProt P11229). The assay is described as follows: Cholinergic receptor muscarinic 1 (CHRM1) small molecule antagonists, cell-based qHTS assay (AID 1963588). Note: nearly all actives have a fitted effect of over 40% in size. The procedure, abridged:
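Compounds were tested at 15 concentrations in three independent runs. Dye-loaded CHRM1-CHO cells were exposed 5 min at room temperature before stimulation by acetylcholine added at 50nM. Intracellular calcium was read kinetically on FDSS for 3 min.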

In assay [16] the target is Beta-2 adrenergic receptor (Homo sapiens) (UniProt P07550). The assay is described as follows: Adrenergic beta2 receptor (ADRB2) small molecule antagonists, cell-based qHTS assay (AID 1963592). Note: series mostly up to about 92 µM; nearly all actives have a fitted effect of over 50% in size. The gist of the method: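 Assay format: CHO-ADRB2 cells, 18-20hr seeding at 37C/5% CO2, then compound plus 1nM isoproterenol agonist mix for 0.5hr RT. Homogeneous time-resolved fluorescence cAMP detection after 1hr, expressed as 665/615 nm ratio.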

Assay [17] shares this target. Description: Adrenergic beta2 receptor (ADRB2) small molecule agonists, cell-based qHTS assay (AID 1963593).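 Note: CHO cells stably overexpressing human ADRB2.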 The gist of the method:
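CHO cells stably over-expressing ADRB2 were plated overnight at 37C, then dosed with compounds plus a stimulation mix containing 100uM IBMX and 25uM Ro-20-1724 for 0.5hr at room temperature. cAMP was measured by HTRF competition, 1hr.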

A short description of assay [18]: p53 small molecule agonists, cell-based qHTS assay with human liver microsomes (AID 1963577). The procedure, abridged: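 Fluorescence of the beta-lactamase reporter in p53RE-bla cells, detected with LiveBLAzer substrate (2 h, room temperature, dark), served as the read-out after 16 h compound exposure at 37 C with human liver microsomes and NADPH, each 0.5 mg/mL final.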

Assay [19] is described as follows: p53 small molecule agonists, cell-based qHTS assay (AID 1963582; active = well fitted activation curve with a large enough effect in the signal ratio in the repeat runs, not every such curve was filed as active; the % refers to the signal ratio). The procedure, abridged: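 Cells carrying a p53-responsive bla reporter are treated with test compounds for 16 h at 37 C; beta-lactamase activity is then detected with LiveBLAzer B/G FRET substrate after 2 h at room temperature.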

Chain of 5-hydroxytryptamine receptor 2A (Homo sapiens) (P28223 whole entry, looked up): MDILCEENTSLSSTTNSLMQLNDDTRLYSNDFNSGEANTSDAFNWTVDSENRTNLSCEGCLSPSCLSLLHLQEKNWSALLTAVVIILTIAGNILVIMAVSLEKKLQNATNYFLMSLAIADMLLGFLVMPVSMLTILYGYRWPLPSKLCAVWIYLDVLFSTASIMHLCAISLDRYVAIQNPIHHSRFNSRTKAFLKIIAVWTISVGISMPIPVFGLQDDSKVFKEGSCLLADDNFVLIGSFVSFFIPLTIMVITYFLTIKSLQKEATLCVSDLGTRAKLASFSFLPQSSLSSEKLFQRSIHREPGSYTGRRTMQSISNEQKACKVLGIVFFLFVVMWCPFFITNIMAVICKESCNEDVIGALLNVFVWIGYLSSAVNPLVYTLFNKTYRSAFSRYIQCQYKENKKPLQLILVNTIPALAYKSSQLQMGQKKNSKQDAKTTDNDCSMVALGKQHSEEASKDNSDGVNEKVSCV
Chain of Muscarinic acetylcholine receptor M1 (Homo sapiens) (P11229 whole entry, looked up): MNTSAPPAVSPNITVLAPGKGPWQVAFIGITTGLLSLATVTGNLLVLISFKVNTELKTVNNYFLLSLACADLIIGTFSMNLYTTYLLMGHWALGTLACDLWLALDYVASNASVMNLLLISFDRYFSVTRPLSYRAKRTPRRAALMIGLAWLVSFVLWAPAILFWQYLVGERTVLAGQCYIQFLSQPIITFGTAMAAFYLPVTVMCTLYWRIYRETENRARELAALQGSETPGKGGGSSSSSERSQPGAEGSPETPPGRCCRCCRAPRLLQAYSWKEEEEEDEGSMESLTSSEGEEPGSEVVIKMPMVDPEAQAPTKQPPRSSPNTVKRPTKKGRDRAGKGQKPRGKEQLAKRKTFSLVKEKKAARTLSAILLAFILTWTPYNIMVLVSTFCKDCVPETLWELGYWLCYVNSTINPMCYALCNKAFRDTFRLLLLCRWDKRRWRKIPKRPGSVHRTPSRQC
Chain of KiSS-1 receptor (Homo sapiens) (Q969F8 whole entry, looked up): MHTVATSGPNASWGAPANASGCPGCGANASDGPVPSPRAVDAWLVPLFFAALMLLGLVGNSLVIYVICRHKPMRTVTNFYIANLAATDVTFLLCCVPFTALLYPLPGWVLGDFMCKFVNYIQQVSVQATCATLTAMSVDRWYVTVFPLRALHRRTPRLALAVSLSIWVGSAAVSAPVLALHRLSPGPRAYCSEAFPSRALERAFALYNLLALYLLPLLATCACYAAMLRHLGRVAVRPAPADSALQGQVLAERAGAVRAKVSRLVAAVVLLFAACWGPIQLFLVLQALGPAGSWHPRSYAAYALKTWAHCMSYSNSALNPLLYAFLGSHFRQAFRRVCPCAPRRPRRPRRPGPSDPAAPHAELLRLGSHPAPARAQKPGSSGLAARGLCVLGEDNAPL
Chain of D(2) dopamine receptor (Homo sapiens) (P14416 whole entry, looked up): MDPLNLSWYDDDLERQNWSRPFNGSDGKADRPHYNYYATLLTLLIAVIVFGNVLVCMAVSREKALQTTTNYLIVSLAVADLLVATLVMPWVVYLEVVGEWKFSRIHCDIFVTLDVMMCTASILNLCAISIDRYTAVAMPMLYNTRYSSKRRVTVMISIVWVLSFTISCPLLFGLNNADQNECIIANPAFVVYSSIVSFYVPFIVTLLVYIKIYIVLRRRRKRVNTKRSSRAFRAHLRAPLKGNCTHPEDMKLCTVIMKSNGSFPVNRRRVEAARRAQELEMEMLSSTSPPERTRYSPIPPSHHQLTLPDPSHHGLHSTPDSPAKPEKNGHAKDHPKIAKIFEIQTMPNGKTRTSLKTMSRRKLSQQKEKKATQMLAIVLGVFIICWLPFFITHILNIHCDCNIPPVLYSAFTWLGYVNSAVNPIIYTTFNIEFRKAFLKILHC
Chain of Beta-2 adrenergic receptor (Homo sapiens) (P07550 whole entry, looked up): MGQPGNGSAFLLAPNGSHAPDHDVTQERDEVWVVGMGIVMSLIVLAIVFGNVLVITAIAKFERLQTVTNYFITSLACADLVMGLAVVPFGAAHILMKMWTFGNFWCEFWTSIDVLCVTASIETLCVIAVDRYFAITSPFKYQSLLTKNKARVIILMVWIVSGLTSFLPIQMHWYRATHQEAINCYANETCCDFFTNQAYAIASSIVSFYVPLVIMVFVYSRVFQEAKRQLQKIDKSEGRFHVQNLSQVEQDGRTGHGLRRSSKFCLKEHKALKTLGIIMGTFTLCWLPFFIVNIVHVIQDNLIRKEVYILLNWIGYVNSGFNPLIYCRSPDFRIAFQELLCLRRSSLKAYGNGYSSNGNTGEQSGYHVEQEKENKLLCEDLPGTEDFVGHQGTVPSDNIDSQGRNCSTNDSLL

As for `OC(CN1CCC(Cc2ccc(F)cc2)CC1)c1ccc(Cl)cc1` (stereo unspecified), the Potency in [1] was 29.8 µM (active); in [8], 1.63 µM (active). Moreover, the Potency result in assay [2], in assay [3], in assay [4], in assay [5], in assay [6] and in [7] was “inactive” throughout. Besides, the Potency result in [9], in [10], in assay [11], in assay [12] and in assay [13] was “inactive” throughout.

In the case of `CN(C)CCCCCCN(C)C`, the Potency result in assay [1], in assay [2], in assay [3], in assay [8], in assay [14] and in assay [15] was “inactive” each time. In addition, the Potency result in assay [9], in [10], in assay [11], in [16], in assay [17] and in assay [12] was “inactive” each time. For the same molecule, the Potency entry in [13] was “inactive”.

On to `CC(C)OC(=O)OCOP(=O)(CO[C@H](C)Cn1cnc2c(N)ncnc21)OCOC(=O)OC(C)C`, for which the Potency result in assay [1], in [2], in [3], in assay [18], in assay [4] and in assay [5] was “inactive” each time. The Potency entry in assay [6], in assay [7], in assay [19], in assay [14], in assay [15] and in assay [9] was “inactive” in each case. In addition, the Potency entry in assay [10], in [11], in assay [16], in [12] and in [13] was “inactive” throughout.

As for `CCCCCCC1CCC(=O)O1` (stereo unspecified), the Potency entry in [1], in assay [3], in assay [18], in [4], in [5] and in assay [6] was “inactive” throughout. Moreover, the Potency result in assay [7], in assay [19], in [8], in assay [14], in [15] and in [9] was “inactive” throughout. In addition, the Potency entry in assay [11], in [16], in assay [12] and in assay [13] was “inactive” throughout.

Take `CCCCCOC(=O)Nc1nc(=O)n([C@@H]2O[C@H](C)[C@@H](O)[C@H]2O)cc1F`: the Potency entry in assay [1], in assay [2], in [3], in assay [4], in assay [6] and in assay [7] was “inactive” each time. The Potency entry in assay [8], in assay [14], in assay [15], in assay [9], in assay [11] and in [16] was “inactive” throughout. In addition, the Potency entry in assay [17], in [12] and in assay [13] was “inactive” throughout.

As for `CCOC(=O)C1=C[C@]2(CC)CCCN3CCc4c(n1c1ccccc41)[C@@H]32`, the Potency result in [1], in assay [2], in [3], in [18], in assay [4] and in [6] was “inactive” in each case. For the same molecule, the Potency result in assay [8], in assay [9], in [11], in [16], in [17] and in [12] was “inactive” in each case. Besides, the Potency entry in assay [13] is “inactive”. The Potency in assay [14] is 23.9 µM (active).

For `ClC(Cl)(Cl)c1ccc(C(Cl)(Cl)Cl)cc1`, the Potency entry in [1], in assay [2], in assay [3], in assay [18], in assay [4] and in [5] was “inactive” each time. The Potency result in [6], in [7], in [8], in assay [14], in assay [15] and in [9] was “inactive” each time. The Potency result in assay [10], in [11], in [16], in assay [12] and in assay [13] was “inactive” throughout.

For `CCCCc1cc2ccccc2c(OCCN(C)C)n1`, the Potency result in assay [1], in [2], in assay [3], in assay [18], in assay [4] and in assay [5] was “inactive” each time. Besides, the Potency entry in assay [6], in [19], in assay [8], in assay [14], in assay [9] and in assay [11] was “inactive” throughout. Further, the Potency entry in assay [12] and in [13] was “inactive” in each case.

In the case of `C/C(=C(/OCCOc1ccc(Cl)cc1)c1ccc(Cl)cc1Cl)n1ccnc1`, the Potency in [1] is 13.3 µM (active). The Potency result in assay [2], in [3], in assay [18], in [4], in [5] and in [6] was “inactive” throughout. In addition, the Potency entry in assay [7], in assay [19], in assay [14], in [9], in assay [10] and in assay [11] was “inactive” in each case. The Potency result in [16], in [17], in assay [12] and in [13] was “inactive” in each case.

Turning to `COCC(=O)O[C@]1(CCN(C)CCCc2nc3ccccc3[nH]2)CCc2cc(F)ccc2[C@@H]1C(C)C`, the results for the Potency in assay [1] and in assay [8] were 23.7 µM (active) and 5.16 µM (active), respectively. Moreover, the Potency entry in [2], in assay [3], in assay [18], in [4], in assay [5] and in assay [6] was “inactive” each time. The Potency result in [14], in [15], in assay [9], in assay [16], in assay [12] and in [13] was “inactive” each time.

Take `CC(C)NCC(O)COc1ccc(CCOCC2CC2)cc1` (stereo unspecified): the Potency result in [1], in assay [2], in assay [3], in assay [4], in assay [6] and in assay [7] was “inactive” each time. In addition, the Potency result in [19], in [15], in assay [9], in [10] and in [13] was “inactive” in each case.
